# From PubChem
# An excerpt weighted towards active compounds, which were near 2.4% of everything screened.
# Pol kappa inh: inhibitors of human DNA polymerase kappa; Q9UBT6; purified Pol kappa, fluorescent DNA synthesis assay, 10 min; Potency, µM (top dose mostly 107 µM), inactives show top-dose activity, negative = inhibition, hits mostly inhibitors; actives 0.53% (n = 400,000); further: on the % scale 0 is the no-effect control and ±100 the full control effect
# Target sequence (Q9UBT6 whole entry, looked up): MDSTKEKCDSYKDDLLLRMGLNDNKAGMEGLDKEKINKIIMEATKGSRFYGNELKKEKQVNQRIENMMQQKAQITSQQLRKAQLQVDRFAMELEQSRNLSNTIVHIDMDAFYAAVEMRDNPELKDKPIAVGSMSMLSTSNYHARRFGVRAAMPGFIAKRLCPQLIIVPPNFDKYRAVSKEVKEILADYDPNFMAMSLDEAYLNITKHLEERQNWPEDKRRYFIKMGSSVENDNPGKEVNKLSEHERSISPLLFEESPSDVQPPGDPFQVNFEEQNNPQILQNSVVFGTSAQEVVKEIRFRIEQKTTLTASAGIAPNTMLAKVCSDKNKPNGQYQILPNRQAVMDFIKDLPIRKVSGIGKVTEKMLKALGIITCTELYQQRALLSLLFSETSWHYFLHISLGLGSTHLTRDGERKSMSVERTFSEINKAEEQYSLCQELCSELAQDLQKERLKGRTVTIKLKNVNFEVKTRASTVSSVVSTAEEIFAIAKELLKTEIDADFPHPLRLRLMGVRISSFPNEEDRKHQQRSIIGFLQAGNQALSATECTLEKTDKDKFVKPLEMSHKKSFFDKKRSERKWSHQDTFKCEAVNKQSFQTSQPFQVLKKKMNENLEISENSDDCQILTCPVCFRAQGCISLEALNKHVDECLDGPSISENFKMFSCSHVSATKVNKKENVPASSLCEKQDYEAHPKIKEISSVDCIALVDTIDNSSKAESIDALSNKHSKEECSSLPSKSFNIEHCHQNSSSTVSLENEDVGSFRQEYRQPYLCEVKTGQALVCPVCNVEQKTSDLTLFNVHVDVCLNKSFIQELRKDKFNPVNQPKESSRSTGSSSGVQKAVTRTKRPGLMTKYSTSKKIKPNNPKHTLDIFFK
#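 Fluorescent qHTS in 1536-well format: enzyme (10 nM) and compound sat 15 min at room temperature before 50 nM substrate (final) was added. Signal taken at 0 and 10 min; no-enzyme buffer wells were negative controls.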
# POLH inh: blocks human DNA polymerase eta activity; Q9Y253; recombinant Pol eta, fluorescent DNA replication assay; actives 1.2% (n = 390,000); Potency, µM (top dose mostly 114 µM), for inactives: at the top dose activity change, negative = inhibition, actives largely listed as inhibitors; AID 588591; further: on the % scale 0 is the no-effect control and ±100 the full control effect
#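 Pol eta (10 nM) was preincubated with compounds for 15 min at room temperature, after which fluorescent replication substrate (50 nM final) was added to start the reaction. Fluorescence was read kinetically at 0 and 10 min.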
# POLI inh: inhibitors of human DNA polymerase iota; Q9UNA4; Potency, µM (doses to about 115 µM), for the others: top-dose activity, negative = inhibition, usual class: inhibitors; actives 1% (n = 390,000); Pol iota fluorescent replication assay, 10 min; AID 588590
#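 Fluorescent replication assay read twice, at 0 min and 10 min after adding 50 nM (final) substrate. Enzyme (10 nM) and compounds were first incubated 15 min at room temperature; enzyme-free buffer wells were negative controls.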
# WRN inhibitor: blocks human WRN helicase; AID 651768; Q14191; WRN helicase unwinding, fluorescent forked duplex, kinetic; Potency, µM (series often up to 114 µM), for inactives: top-dose activity change, negative = inhibition, hits mostly inhibitors; actives 0.46% (n = 360,000); further: on the % scale 0 is the no-effect control and ±100 the full control effect; nearly all actives have a fitted effect of over 55% in size
#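 Fluorescence dequenching readout, ex 525 nm/em 598 nm, kinetic mode: forked duplex DNA (100 nM final) with adjacent fluorophore and quencher unwound by WRN (20 nM final) with 2 mM ATP. Compound preincubation 15 min, room temperature.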
# POLB inh: blocks human DNA polymerase beta activity; P06746; Pol beta primer extension/strand displacement, fluorescence kinetic; Potency, µM (doses to about 114 µM), for inactives: top-dose activity change, negative = inhibition, hits mostly inhibitors; actives 1.3% (n = 340,000); further: on the % scale 0 is the no-effect control and ±100 the full control effect
#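 Homogeneous kinetic assay of primer extension and strand displacement by 10 nM Pol beta, preincubated 15 min at room temperature with compound before 50 nM substrate (final) was added. Read at 0 and 10 min; four-parameter Hill fit.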
# FEN1 inhibitor: blocks human flap endonuclease 1; P39748; Recombinant FEN1 flap cleavage, fluorescence, 15 min; Potency, µM (doses to about 114 µM), inactives show at the top dose activity change, negative = inhibition, most hits filed as inhibitors; actives 0.35% (n = 390,000); AID 588795; further: on the % scale 0 is the no-effect control and ±100 the full control effect; nearly all actives have a fitted effect of over 65% in size
#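 Read-out was taken twice, immediately and after 15 min, following addition of 50 nM substrate to 10 nM FEN1 that had sat with test compound for 15 min at room temperature. Curves came from a four-parameter Hill model.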
# * = called active by the depositor; i = inactive; ? = inconclusive; nt = not tested or not shown; [ ] = dose if it differs, or a comment. The call rests on the fitted dose curve; in most records, active means well fitted curve in the direction sought with a large enough effect; inconclusive means small, poorly fitted or top-dose-only effect, or another doubt; inactive means no such curve, though single readings can be large; an effect the other way counts as inactive or inconclusive. Potency means the concentration at half of the fitted maximal effect.
SMILES,Pol kappa inh,POLH inh,POLI inh,WRN inhibitor,POLB inh,FEN1 inhibitor
Oc1nc(Nc2ccc(F)cc2)sc1/C=C1\C=Nc2ccccc21,-24%,-6%,60%,-5%,9%,-10%
CCC(C)/C=C/C1=CC2=C(Cl)C(=O)C3(C)OC(=O)C(C(=O)C(C)C(C)O)C3C2=CO1 (centres undefined),79µM*,?,?,-6%[11.6 µM],22µM*,-6%
C=C1[C@@H](O)[C@H](CC(C)C)N(Cc2ccccc2Br)S1(=O)=O,6%,50µM*,2%,-2%,nt,-6%
CCC1(c2ccccc2)NC(=S)N(c2ccc(C)c(C)c2)N1 (centres undefined),-3%,-5%,134%,0%,13%,3%
CCCSc1nc2sc3c(c2c(=O)[nH]1)CC(C)CC3 (centres undefined),1%,-17%,30%,5%,5%,13%
Cn1cc(C(=O)NCCN2CCN(c3cccc(Cl)c3)CC2)c2c3ccccc3n(C)c2c1=O,?,?,100µM*,-10%,19%,2%
COc1ccc(CNC(=O)CN(CCC(C)C)S(=O)(=O)c2ccc3c(c2)OCCO3)cc1,-14%,-13%,5%,-14%[57.1 µM],19%,-13%
CCOC(=O)N1C2C=C(C)[C@@H]2[C@@H]2CC(=O)N21 (some centres undefined),4%,-9%,30%,-16%,23%,5%
CCOc1cc(CNC(=O)c2ccccc2NC(=O)c2nsc3ccccc23)ccc1OC,-5%[60.1 µM],6%,?,nt,43%,0%
O=C(NNC(=O)c1ccc(-c2ccccc2)cc1)c1ccccc1,-36%,?,79µM*,-6%[11.6 µM],-5%[57.1 µM],6%
COC(=O)c1ccc(CNC(=O)Cn2cnnn2)cc1,9%,?,21%,1%,28%,9%
O=C(Nc1nc2ccccc2n1CCN1CCOCC1)c1ccc(Cl)cc1,4%,-13%,-11%,3%,12%,0%
CCc1nn2c(=O)cc(COc3ccc(NC(=O)c4ccco4)cc3)nc2s1,-22%,-10%,71µM*,-11%,-21%,15%
COc1ccc(-c2csc(NC(=O)CN3C(=O)NC4(CCCC4)C3=O)n2)c(OC)c1,-7%,-11%,17%,-10%,nt,-14%
Nc1nc(NCC2CCCO2)nc(NCC2CCCO2)c1[N+](=O)[O-] (centres undefined),0%,-25%,5%,9%,39%,-3%
O=C(/C=C/c1ccccc1)c1cc(Br)ccc(=O)c1O,40µM*,?,3.2µM*,?,?,?
O=C1SC(SCc2ccccc2)=N/C1=C\c1ccco1,32µM*,79µM*,11µM*,50µM*,35µM*,?
Cc1cccnc1NC(=O)c1cccc(S(=O)(=O)N2CCN(c3ccccc3)CC2)c1,-18%,-5%,8%,-8%,nt,-4%
CCCc1nc(-c2cc3ccccc3[nH]c2=O)no1,13%,-19%,51%,-4%,5%,-1%
CC(=O)Nc1ccc(C(=O)OCC(=O)N2CCCC2=O)cc1,-1%,-15%,40%,-25%,nt,-2%
COc1cc2cc(CCOC(=O)c3ccc(C(F)(F)F)cc3)oc(=O)c2cc1OC,0%,-10%,-6%,-1%,nt,-13%
Nc1nc(NCCO)nc(NCC2CCCO2)c1[N+](=O)[O-] (centres undefined),-20%,-4%,15%,-30%[57.1 µM],22µM*,-3%
O=C(CNC(=O)c1cccc(-n2cccc2)c1)Nc1ccccc1Br,nt,32µM*,nt,-23%,nt,nt
O=C(N/N=C/c1ccccc1C(=O)O)c1ccc(COc2cccc3cccnc23)cc1,?,40µM*,?,2%[11.6 µM],?,-14%
CC(C)n1c(SCC(=O)Nc2nncs2)nnc1C1CC1,-20%,-5%,-28%,4%,-2%,0%
SMILES,Pol kappa inh,POLH inh,POLI inh,WRN inhibitor,POLB inh,FEN1 inhibitor
CC1(NC(=O)CC[N+](C)(C)CCO)CS(=O)(=O)CC1S(=O)(=O)[O-] (centres undefined),nt,nt,nt,nt,2µM*,nt
CCc1nc2c(OCCOc3ccc(F)cc3)cccn2c1N(C)C(=O)c1cccs1,nt,nt,nt,-13%,nt,nt
O=C1CCC(=O)N1c1ccc(-c2nc3sc4c(c3c(=O)o2)CCC4)cc1,-3%,-3%,15%,-2%,0%,-2%
COc1cccc2cc(C(=O)NCc3ccco3)c(=Nc3ccc(C(=O)O)cc3)oc12,0%,89µM*,8%,-9%[57.1 µM],-8%,?
O=c1c(O)c(-c2ccc(O)c(O)c2)oc2ccccc12,0.35µM*,nt,nt,nt,nt,nt
O=C1NC(=S)N/C1=C/c1cccn1-c1ccc([N+](=O)[O-])cc1,?,?,56µM*,-7%,7.9µM*,-19%
COc1cccc(C2CC(=O)NC3=C2C(=O)CCC3)c1 (centres undefined),-2%,-11%,12%,-2%,2%,-4%
Cc1cccc(C)c1OCC(=O)Nc1cccc(S(=O)(=O)N2CCCC2)c1,-4%,-15%,18%,-14%,nt,-7%
Cc1cc(C)cc(Nc2cc(C(=O)NC3CCC(C)CC3)c3ccccc3n2)c1 (centres undefined),-27%,89µM*,-8%,nt,-27%,-13%
CC(C)Cc1nn2c(=O)cc(COc3ccc(NC(=O)c4ccco4)cc3)nc2s1,-3%,-5%,-21%,-9%,0%,-16%
Cc1ccc(S(=O)(=O)n2ccc3c(OCCOCCSCC(NC(=O)OC(C)(C)C)C(=O)O)cccc32)cc1 (centres undefined),?,?,28µM*,-27%,71µM*,-3%
COc1cc(O)cc(OC)c1OC,-3%[60.1 µM],nt,nt,nt,nt,nt
CCc1ccc(-c2cc(C(=O)NCCCn3ccnc3)c3ccccc3n2)s1,nt,nt,nt,nt,-12%,nt
CCC(CN(C)C)Oc1cc(NCc2ccccc2)c2ncn(C(C)C)c2c1 (centres undefined),-12%,-17%,14µM*,3%,nt,?
O=c1c(-c2ccccc2)coc2cc(O)cc(O)c12,1.8µM*,nt,nt,nt,nt,nt
Cc1ccc(NC(=O)C2CCN(C(=O)c3ccc(Cl)cc3)CC2)nc1,-12%,-7%,-5%,-2%,nt,-4%
Cc1ccc(NC(=O)C(C)OC(=O)c2ccc(Cl)nc2)cc1S(=O)(=O)N1CCOCC1 (centres undefined),-15%,20µM*,?,-17%,nt,-4%
COc1cc(C(=O)O)ccc1OC(C)=O,-3%,-3%,89µM*,-26%,24%,-6%
Cc1ccccc1CN(C)CC(=O)Nc1cccc(S(=O)(=O)N(C)c2ccccc2)c1,-5%,-10%,-2%,-8%,-14%,-10%
